“And” between values parts separate entries of the source, which are not always exact repeats. Equal values may be shown once. Records with an inconclusive call do not appear. The source made the active and inactive calls. Calls follow the shape of the dose curve; as a rule, active = well fitted curve in the direction sought with a large enough effect; inconclusive = small, poorly fitted or top-dose-only effect, or another doubt; inactive = no such curve, though single readings can be large; an effect the other way counts as inactive or inconclusive.
What was measured:
[1] = target: Cellular tumor antigen p53 (Homo sapiens) (UniProt P04637); assay: Primary qHTS for small molecule compounds that upregulate eGFP-tagged delta133p53alpha (in N-terminal) cells. (AID 2060322); conditions: NCI-H358 eGFP-delta133p53alpha fluorescence, 24 h; activation: stronger effect = higher value; also: nearly all actives have a fitted effect of over 75% in size; also: potency is read from the fitted curve at half-maximal effect;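 as to activation: cells pre-induced with doxycycline then dosed without doxycycline; series mostly up to about 56 µM; 0% = DMSO vehicle and 100% = reference activator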
Outline: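 NCI-H358 cells pre-induced 24 h with 10 ng/ml doxycycline for eGFP-delta133p53alpha, plated dox-free and exposed 24 h at 37C to titrated compounds. Fixed, Hoechst-stained; gated GFP peak intensity by laser scanning cytometry, normalized to DMSO (0%) and 57.5 uM 5-azacytidine (100%).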

[2] = target: Aldehyde dehydrogenase, mitochondrial (Homo sapiens) (UniProt P05091); assay: qHTS for Inhibitors of the Aldehyde Dehydrogenase Family (ALDH2) Primary screen (AID 2061308);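 also: plate controls were vehicle for no effect and reference inhibitor for full effect; nearly all actives have a fitted effect of over 55% in size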
[3] = target: Retinaldehyde dehydrogenase 3 (Homo sapiens) (UniProt P47895); assay: qHTS for Inhibitors of the Aldehyde Dehydrogenase Family (ALDH1A3) Primary screen (AID 2061315);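 also: plate controls were DMSO vehicle for no effect and reference inhibitor for full effect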
[4] = BET inhibitor-based combinations targeting novel dependencies in MECOM-rearranged (r) AML: SET-2 cell line (AID 2202231); conditions: SET-2 AML cells viability, CellTiter-Glo luminescence, 48 h; viability: stronger effect = lower value, concentration not given here; also: nearly all actives have a fitted effect of over 35% in size; also: potency is read from the fitted curve at half-maximal effect;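 as to viability: plate controls were DMSO treated cells for no effect and wells without cells for full effect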
Outline: (§1)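 Here, 11-point titrations of each agent were applied to 500 seeded cells and incubated 48 hr; CellTiter-Glo signal, scaled against DMSO and empty wells, was integrated as AUC, then Z-scored within the individual line.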

[5] = BET inhibitor-based combinations targeting novel dependencies in MECOM-rearranged (r) AML: OCI-AML3 cell line (AID 2202232); conditions: Potency: OCI-AML3 viability; also: nearly all actives have a fitted effect of over 35% in size; also: potency is read from the fitted curve at half-maximal effect
Outline: as §1

[6] = BET inhibitor-based combinations targeting novel dependencies in MECOM-rearranged (r) AML: MV-4-11 cell line (AID 2202233); also: nearly all actives have a fitted effect of over 45% in size; also: potency is read from the fitted curve at half-maximal effect
Outline: (§2)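 Normalized to DMSO and empty-well controls, the luminescence data from CellTiter-Glo after 48 hr drug exposure were fitted across 11 concentrations. Reported metrics are area under the dose-response curve and its Z-transformed form.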

[7] = BET inhibitor-based combinations targeting novel dependencies in MECOM-rearranged (r) AML: UCSD-AML1 cell line (AID 2202235); also: nearly all actives have a fitted effect of over 40% in size; also: potency is read from the fitted curve at half-maximal effect
Outline: as §2

[8] = BET inhibitor-based combinations targeting novel dependencies in MECOM-rearranged (r) AML: AML-191 cell line (AID 2202236; also: nearly all actives have a fitted effect of over 35% in size; also: potency is read from the fitted curve at half-maximal effect)
Outline: as §1

[9] = BET inhibitor-based combinations targeting novel dependencies in MECOM-rearranged (r) AML: AML-194 cell line (AID 2202237; also: nearly all actives have a fitted effect of over 40% in size; also: potency is read from the fitted curve at half-maximal effect)
Outline: as §1

[10] = BET inhibitor-based combinations targeting novel dependencies in MECOM-rearranged (r) AML: HNT-34 cell line (AID 2202234); also: nearly all actives have a fitted effect of over 35% in size; also: potency is read from the fitted curve at half-maximal effect
Outline: as §2

Sequence of Cellular tumor antigen p53 (Homo sapiens) (P04637 whole entry, looked up): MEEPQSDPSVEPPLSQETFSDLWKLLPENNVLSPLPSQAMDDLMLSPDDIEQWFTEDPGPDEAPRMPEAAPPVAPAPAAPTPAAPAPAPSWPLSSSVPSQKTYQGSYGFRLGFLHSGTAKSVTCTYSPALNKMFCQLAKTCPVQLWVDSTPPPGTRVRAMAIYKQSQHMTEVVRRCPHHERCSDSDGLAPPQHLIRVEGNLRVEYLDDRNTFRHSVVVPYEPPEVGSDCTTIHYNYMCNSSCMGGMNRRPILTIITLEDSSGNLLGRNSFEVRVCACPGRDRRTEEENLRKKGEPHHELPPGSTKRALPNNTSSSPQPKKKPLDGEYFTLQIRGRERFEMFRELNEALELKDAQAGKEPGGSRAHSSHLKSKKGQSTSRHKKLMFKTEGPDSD

CC[C@@H]1C(=O)N(C)c2cnc(Nc3ccc(C(=O)NC4CCC(N5CCN(CC6CC6)CC5)CC4)cc3OC)nc2N1C(C)C (stereo partly specified)
active: Potency [4] 148 nM | Potency [5] 59 nM | Potency [6] 118 nM | Potency [7] 166 nM | Potency [8] 166 nM | Potency [9] 93.4 nM
inactive: activation [1] -21.7% | Potency [2] | Potency [3]

CCn1c(-c2nonc2N)nc2cncc(CNC3CCNCC3)c21
inactive: activation [1] -16.3% and 6.25% | Potency [2] | Potency [3] | viability [4] 103%
active: Potency [5] 1660 nM | Potency [6] 2630 nM | Potency [7] 5900 nM | Potency [8] 1860 nM | Potency [9] 4680 nM

Nc1ccn([C@@H]2O[C@H](CO)[C@@H](O)C2(F)F)c(=O)n1
active: Potency [4] 23.5 nM | Potency [5] 10.5 nM | Potency [10] 37.2 nM | Potency [7] 18.6 nM | Potency [8] 13.2 nM | Potency [9] 20.9 nM
inactive: activation [1] -26.8% and -6.68% | Potency [2] | Potency [3]

Cc1ccc2c(c1)C(=O)[C@]1(O)CCN(c3ccccc3)C1=N2
inactive: activation [1] -1.14% and -10.7% | Potency [2] | Potency [3] | viability [4] 110% | Potency [7]
active: Potency [5] 18600 nM | Potency [6] 23500 nM | Potency [8] 23500 nM | Potency [9] 16600 nM

CC[C@H](NC(=O)[C@H](CS(=O)(=O)CC1CC1)N[C@@H](c1ccc(F)cc1)C(F)(F)F)C(=O)C(=O)NC1CC1
inactive: activation [1] 21.7% | Potency [2] | Potency [3] | viability [4] 112% | Potency [5] | Potency [10] | Potency [7] | Potency [8] | Potency [9]

O=C(Cc1ccc(-c2ccc(OCCN3CCOCC3)cc2)cn1)NCc1ccccc1
active: Potency [4] 166 nM | Potency [5] 105 nM | Potency [6] 118 nM | Potency [7] 118 nM | Potency [8] 93.4 nM | Potency [9] 93.4 nM
inactive: activation [1] 20.5% | Potency [2] | Potency [3]

COc1cc(C(=O)N2CCC(N3CCN(C)CC3)CC2)ccc1Nc1ncc2c(n1)N(C)c1ccccc1C(=O)N2C
active: Potency [4] 6610 nM | Potency [5] 2350 nM | Potency [6] 1480 nM | Potency [7] 4680 nM | Potency [8] 9340 nM | Potency [9] 16600 nM
inactive: activation [1] -6.3% and 0.893% | Potency [2] | Potency [3]

CS(=O)(=O)c1ccc(C2=C(c3ccccc3)C(=O)OC2)cc1
inactive: activation [1] -5.73% | Potency [2] | Potency [3] | viability [4] 95.1% | Potency [5] | Potency [6] | Potency [7] | Potency [8]

CCS(=O)(=O)N1CCC([C@@H](C)n2c(C)c(C(=O)NCc3c(OC)cc(C)[nH]c3=O)c3ccccc32)CC1
inactive: activation [1] 7.16% | Potency [2] | Potency [3] | viability [4] 115% | Potency [10] | Potency [7] | Potency [8] | Potency [9]
active: Potency [5] 5900 nM

CCS(=O)(=O)N1CCN(c2ccc(Nc3ncc(C(N)=O)c(NC4CC4)n3)cc2)CC1
active: Potency [4] 4170 nM | Potency [5] 13200 nM | Potency [6] 417 nM | Potency [7] 372 nM | Potency [9] 4680 nM
inactive: activation [1] 25.7% | Potency [2] | Potency [3]

CC1=C(CO)C(=O)O[C@@H]([C@@H](C)[C@H]2CC[C@H]3[C@@H]4C[C@H]5O[C@]56[C@@H](O)C=CC(=O)[C@]6(C)[C@H]4CC[C@]23C)C1
inactive: Potency [2] | Potency [3]
active: Potency [1] 1470 nM | Potency [4] 590 nM | Potency [5] 742 nM | Potency [10] 118 nM | Potency [7] 417 nM | Potency [8] 372 nM | Potency [9] 372 nM

CN1CCC(CNc2ccc3ncc(-c4cccc(OC(F)(F)F)c4)n3n2)CC1
active: Potency [1] 26900 nM | Potency [4] 11800 nM | Potency [5] 8330 nM | Potency [6] 166 nM | Potency [7] 5900 nM | Potency [8] 5250 nM | Potency [9] 4170 nM
inactive: Potency [2] | Potency [3]

Cc1c(F)cc(C(=O)NC2CC2)cc1-c1c(F)cn2c(C(C)(C)C)nnc2c1F
inactive: activation [1] -8.93% | Potency [2] | Potency [3] | viability [4] 104% | Potency [5] | Potency [10] | Potency [7] | Potency [8] | Potency [9]

NC(=O)c1cccc2[nH]c(-c3ccc([C@H]4CCCN4)cc3F)nc12
inactive: activation [1] 28.6% | Potency [2] | Potency [3] | Potency [7]
active: Potency [4] 20900 nM | Potency [5] 20900 nM | Potency [6] 16600 nM | Potency [8] 16600 nM

COc1cccc2c1c(O)c(C(=O)N(C)c1ccc(C(F)(F)F)cc1)c(=O)n2C
inactive: activation [1] 10.1% | Potency [2] | Potency [3] | viability [4] 40.7% | Potency [5] | Potency [6] | Potency [7] | Potency [8] | Potency [9]

Cc1cc(Nc2cc(N3CCN(C)CC3)nc(/C=C/c3ccccc3)n2)n[nH]1
active: Potency [1] 30100 nM | Potency [4] 13200 nM | Potency [5] 8330 nM | Potency [6] 132 nM | Potency [7] 2950 nM | Potency [8] 2090 nM | Potency [9] 1180 nM
inactive: Potency [2] | Potency [3]
